Screening data as filed in PubChem BioAssay.
TTR transcr act = activators of transthyretin transcription; actives 1.3% (n = 92,000); SH-SY5Y TTR promoter Gaussia luciferase, luminescence; 100% = recombinant luciferase protein wells; activation, % at 16.7 µM;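 active = activation above the mean of all tested compounds plus 3 SD, cut at about 9.5% in these data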;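 also: cells exposed to compounds for one day before reading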
HuH7 TTR inh = counter-screen for TTR activators: TTR transcription inhibitors in HuH7 cells. shares compounds with TTR transcr act. HuH7 TTR promoter-Gaussia luciferase reporter, luminescence. inhibition, % at 16.7 µM. actives 4% (n = 1,100);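 active = average inhibition above the solvent-only control wells' mean plus 3 SD, cut at about 15% in these data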;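 also: inhibitors lower well luminescence so higher value means more inhibition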
TTR up confirm = confirmation of human transthyretin transcription activators; shares compounds with TTR transcr act; SHSY5Y TTR promoter Gaussia luciferase, luminescence; 100% = purified Lucia enzyme wells, no cells; activation, % at 16.7 µM; 1,100 tested, under 10 active;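 active = mean activation above a set limit taken from the earlier primary screen, cut at about 11% in these data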
Each line names hits and unclear results; the compound was inactive in the other large screens (follow-up assays come after a bar, where shown). Many of the other results were omitted from the sample, so hits are more common in it than they were.

Cc1cccc(C(=O)NC(=S)NC(C)c2ccccc2)c1 (stereo unspecified)	none
O=c1[nH]n(CC2COC3(CCCCC3)O2)c(=O)c2ccccc12 (stereo unspecified)	none
Cn1c(CCNC(=O)c2ccc(F)cc2)nc2ccccc21	none
COc1cc(S(=O)(=O)Nc2ccc(C(=O)NCC(=O)O)cc2)ccc1NC(C)=O	none
COc1ccc(CNCc2cccn2C)cc1	none
COCCn1c(SCC(=O)NC(C)c2ccccc2)nc2ccccc21 (stereo unspecified)	none
Cc1cccc(NC(=O)c2cnccn2)c1	none
CC(C)CC(c1nnnn1Cc1ccccc1)N1CCC(C(N)=O)CC1 (stereo unspecified)	TTR transcr act 18
O=C(NCCc1nc2ccccc2n1CCOc1cc(F)ccc1F)C1CCCCC1	none
COc1ccc(NC(=O)c2cc(-c3ccc(OC)c(OC)c3)on2)cc1OC	none
COc1ccccc1NS(=O)(=O)c1ccc(C(=O)N2CCCC(C)C2)cc1 (stereo unspecified)	none
COC(=O)c1cc(COC(=O)c2nc3nc(C)cc(C)n3n2)oc1C	TTR transcr act 10 | HuH7 TTR inh inactive | TTR up confirm inactive
Brc1ccc(CSc2ccc3nnc(-c4ccccn4)n3n2)cc1	none
O=[N+]([O-])c1ccc(N2CCCCC2)nc1N1CCCCC1	none
CCC(=O)N1CCc2cc(S(=O)(=O)CCC(=O)NCc3cccc(OC)c3)ccc21	none
CC1CN(Cc2ccccc2)c2nc3c(c(=O)n(CC(N)=O)c(=O)n3C)n2C1 (stereo unspecified)	TTR transcr act 13.1 | HuH7 TTR inh 19.4 | TTR up confirm inactive
CCOC(=O)C1CCN(C(=O)COC(=O)C2CCN(S(=O)(=O)c3ccc(C)c(C)c3)CC2)CC1	none
CCCCn1c(N)c(N(CC(C)C)C(=O)Cn2c(=O)oc3ccccc32)c(=O)[nH]c1=O	none
CCOC(=O)C(c1ccccc1)C(Nc1cc(C(F)(F)F)cc(C(F)(F)F)c1)c1ccccn1 (stereo unspecified)	none
CCN(CC)CC(C)(C)NS(=O)(=O)c1ccc(Cl)cc1	none
CC(C)(C)c1ccc(C(=O)NCCC(=O)Nc2ccc(S(=O)(=O)Nc3nccs3)cc2)cc1	none
Cc1ccc(S(=O)(=O)n2c(N)nc3cc(C)c(C)cc32)cc1	none
CCCC[C@H](C(=O)N(CC)c1ccccc1)[C@@H](O)c1ccc(C(C)=O)cc1	none
Cc1ccc(NC(=O)CCc2c(C)nn(-c3ccc(N4CCOCC4)nn3)c2C)cc1	none
CCn1c(=O)[nH]n(C/C(C)=C\c2c[n+](Cc3ccc4c(c3)OCO4)c(N)[nH]2)c1=O	none
Cc1ccc(-c2nc(N)sc2CC(=O)OCC(=O)NC2CCCC(C)C2C)cc1 (stereo unspecified)	TTR transcr act 15 | HuH7 TTR inh inactive | TTR up confirm inactive
O=C(Oc1ccc(Cl)cc1)N1CCCCC1	none
COc1cc(NC(=S)NCc2cccnc2)cc(OC)c1OC	none
O=[N+]([O-])c1cccc(-c2noc(-c3ccco3)n2)c1	TTR transcr act 12 | HuH7 TTR inh 15 | TTR up confirm inactive
CCC1(C)C2(C#N)C(N)=NC(OC)(OC)C12C#N (stereo unspecified)	TTR transcr act 16 | HuH7 TTR inh inactive | TTR up confirm inactive
Cc1ccc2nc(SCC(=O)Nc3nonc3C)[nH]c2c1	TTR transcr act 10 | HuH7 TTR inh inactive | TTR up confirm inactive
Cc1ccc(S(=O)(=O)N2CCCCC2)cc1C(=O)NCc1ccncc1	none
CCn1c(=O)n(CC)c2cc(NC(=O)CSc3ccc([N+](=O)[O-])cn3)ccc21	none
O=C(COC(=O)c1cccs1)NCCC1=CCCCC1	none
c1ccc(CSc2nnc3ccc(-c4ccco4)nn23)nc1	none
c1ccc(SCc2nc3ccccc3[nH]2)nc1	TTR transcr act 14 | HuH7 TTR inh inactive | TTR up confirm inactive
O=C(NCC(c1ccco1)N1CCCC1)c1ccc(-n2cccn2)cc1 (stereo unspecified)	none
O=C(N/C(=C/c1cccs1)C(=O)N1CCOCC1)c1cccs1	none
CC(C)CNC(=O)COCc1cc(-c2ccc3c(c2)OCO3)on1	TTR transcr act 12 | HuH7 TTR inh inactive | TTR up confirm inactive
Cc1ccccc1NC(=S)N(CCN(C)C)C(C)c1ccco1 (stereo unspecified)	none
NC(=O)N/N=C/c1ccc2cccc(OCc3ccccc3)c2n1	none
COc1ccc(-c2nc(-c3ccncc3)no2)cc1OC	none
CCC(CC)C(=O)Nc1ccc(Cl)c(Cl)c1	none
Cc1csc(C(=O)NCC(=O)NNC(=O)c2cccc(Cl)c2)c1	none
